HPGD block: HPGD (human) dehydrogenase inhibition; P15428; purified HPGD, NADH fluorescence kinetic, PGE2 substrate; Potency, µM, for the others: at the top dose activity change, negative = inhibition, hits mostly inhibitors; actives 4.3% (n = 150,000); AID 894; further: potency means the concentration at half of the fitted maximal effect
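20 nM HPGD preincubated 15 min at room temperature with compound in 50 mM Tris-HCl pH 8, 0.01% Tween 20. Started with 1 mM NAD+ and 30 uM prostaglandin E2; NADH fluorescence (360/450 nm) read 5 times over 30-s intervals, last minus first.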
ALDH1A1 block: inhibitors of human aldehyde dehydrogenase 1A1. P00352. Purified ALDH1A1, NADH fluorescence, propionaldehyde substrate. Potency, µM (highest dose often 75.3 µM), without a hit: at the highest dose activity, negative = inhibition, most hits filed as inhibitors. actives 7.3% (n = 220,000). AID 1030;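 further: potency means the concentration at half of the fitted maximal effect; plate controls were no enzyme wells and a reference inhibitor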
Target sequence (P00352 whole entry, looked up): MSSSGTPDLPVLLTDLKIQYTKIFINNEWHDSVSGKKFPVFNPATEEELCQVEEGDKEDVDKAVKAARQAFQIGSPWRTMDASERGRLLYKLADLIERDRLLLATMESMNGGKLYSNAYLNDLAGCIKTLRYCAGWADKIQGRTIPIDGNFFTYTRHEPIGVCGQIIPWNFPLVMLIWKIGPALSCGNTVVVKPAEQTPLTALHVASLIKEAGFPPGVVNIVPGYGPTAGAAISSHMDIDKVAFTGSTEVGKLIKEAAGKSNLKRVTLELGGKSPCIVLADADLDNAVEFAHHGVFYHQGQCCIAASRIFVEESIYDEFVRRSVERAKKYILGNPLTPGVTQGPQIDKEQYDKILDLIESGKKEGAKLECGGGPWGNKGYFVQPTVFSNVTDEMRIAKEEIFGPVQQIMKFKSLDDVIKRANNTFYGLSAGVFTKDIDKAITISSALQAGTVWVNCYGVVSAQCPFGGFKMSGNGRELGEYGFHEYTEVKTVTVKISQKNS
IMPase inh: IMPase inhibition in cells; P97697; CHO-M1 cells, IP1 accumulation, HTRF TR-FRET ratio; inhibition (IP1 accumulation), % at 46.1 µM; 120,000 tested, under 10 active; active means well fitted curve in the direction sought with a large enough effect in the signal ratio, not every such curve was filed as active; inconclusive means small, poorly fitted or top-dose-only effect, or a change in a side signal; inactive means no such curve, though single readings can be large or run the other way; the % refers to the signal ratio;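 further: cells stimulated with carbachol in lithium chloride buffer; plate controls were DMSO basal wells for no effect and reference inhibitor wells for full effect; higher means more IMPase inhibition seen as more IP1 and lower FRET ratio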
Target sequence (P97697 whole entry, looked up): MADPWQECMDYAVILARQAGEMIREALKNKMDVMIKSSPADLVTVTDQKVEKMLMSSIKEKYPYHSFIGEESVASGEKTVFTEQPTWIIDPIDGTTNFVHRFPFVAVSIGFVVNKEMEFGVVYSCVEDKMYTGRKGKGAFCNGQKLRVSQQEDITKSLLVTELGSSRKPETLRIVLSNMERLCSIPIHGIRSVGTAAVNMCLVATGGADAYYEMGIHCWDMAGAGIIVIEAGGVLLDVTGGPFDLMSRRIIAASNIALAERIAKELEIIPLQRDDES
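Measured: the HTRF emission ratio (665/620 nm) plus the 620 nm donor channel, each fitted to the Hill equation to give AC50. Cells were CHO-M1 given compounds up to 46 uM and a 30 min carbachol stimulation at 37C.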
LMNA splice mod: modulators of lamin A splicing. HeLa LMNA splicing GFP/RFP minigene ratio, 48 h. Potency, µM (series often up to 46.1 µM), without a hit: at the highest dose ratio change, negative = inhibition, most hits filed as inhibitors. actives 0.01% (n = 200,000). AID 1487; active means well fitted inhibition curve with a large enough effect in the signal ratio, with a control signal flat, not every such curve was filed as active; inconclusive means small, poorly fitted or top-dose-only effect, or effect the other way, or a change in a side signal; the % refers to the signal ratio; further: potency means the concentration at half of the fitted maximal effect
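S3 HeLa stable clones carrying a lamin A-EGFP splicing minigene plus DsRed2 were seeded at 600 cells/well in Opti-MEM with 2% FBS, pin-dosed and incubated 48 h at 37°C. Acumen cytometry (488 nm) gave the GFP/RFP total-intensity ratio.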
KinaseGlo FLuc: Kinase-Glo luciferase inhibition (counter-screen) | Kinase-Glo luciferase, ATP luminescence, 8 min | actives 0.28% (n = 200,000) | Q27757 | Potency, µM (series often up to 38.3 µM), for the others: at the highest dose activity change, negative = inhibition, actives largely listed as inhibitors; active means well fitted inhibition curve with a large enough effect; inconclusive means small, poorly fitted or top-dose-only effect; further: potency means the concentration at half of the fitted maximal effect; nearly all actives have a fitted effect of over 60% in size
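Substrate mix (final 50 mM imidazole pH 7.2, 50 mM KCl, 7 mM MgCl2, 10 uM ATP, 0.01% Tween 20, 0.05% BSA) plus pin-tool compound, then Kinase-Glo detection mix; 8 min ambient, luminescence read.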
PNC assembly inh: inhibitors of perinucleolar compartment assembly; PC3M PTB-GFP, PNC prevalence imaging, 16 h; active compounds read low; activity change (PNC), negative = inhibition, % at 10 µM; actives 3.1% (n = 140,000);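 active means readout at or below -70, meaning at least 70% loss of cells showing the perinucleolar compartment, a nuclear body marking cancer cells; inconclusive means readout between -30 and a set limit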;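 further: plate controls were DMSO wells for no effect and camptothecin positive control wells for full effect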
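Compounds are pinned in duplicate onto adhered PC3M cells stably expressing GFP-tagged PTB and incubated 16 h at 37 C. Cells are then fixed, nuclei stained with Hoechst, and PNC-positive cells counted.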
Numbers without * were called inactive; ? = inconclusive; . = not tested or not shown; [ ] = dose if it differs, or a comment. Only some compounds are listed: those with a hit (about 10% of all), similar ones and a draw of the others. Unless noted, the call rests on the fitted dose curve; in most records, active means well fitted inhibition curve with a large enough effect (not every such curve was filed as active); inconclusive means small, poorly fitted or top-dose-only effect, or another doubt; inactive means no such curve, though single readings can be large or run the other way. Unless noted, on the % scale 0 is the no-effect control and ±100 the full control effect.

SMILES | HPGD block | ALDH1A1 block | IMPase inh | LMNA splice mod | KinaseGlo FLuc | PNC assembly inh
CC1=C(/C=C/C(C)=C/C=C/C(C)=C\C=O)C(C)(C)CCC1 | -5.7% | ? | . | . | . | .
CCCn1c(=N)c(C(=O)NC2CCCCC2)cc2c(=O)n3cc(C)ccc3nc21 | . | . | 1.1 | . | . | .
CCOC(=O)c1c(NC(=O)Cc2cccs2)sc(C)c1C | ? | 12.6µM* | 6.4 | 0.2% | -7.5% | 4.3
O=C(CSc1ccc(Cl)cc1)Nc1nnc(-c2cccc([N+](=O)[O-])c2)s1 | -23.3% | 2.51µM* | . | -9.4% | 0.2% | ?
COc1ncnc2c1oc1nc(CC(C)C)c3c(c12)CC(C)(C)OC3 | -9.4% | 1µM* | 3.7 | -8.3% | -4.9% | -5.3
COc1ccc(-c2cnc(-c3cccnc3)o2)cc1 | ? | ? | . | . | -0.7% | .
COc1ccc(NC(=S)NNC(=S)Nc2cccc(C(F)(F)F)c2)cc1 | . | 0.447µM* | . | . | . | .
Cc1noc(C)c1COC(=O)c1ccc2c(c1)S(=O)(=O)c1ccccc1C2=O | 28.2µM* | 12.6µM* | -1.9 | 0.6% | -3.9% | ?
O=C(NCc1ccccc1Cl)C1CCCN(c2ncnc3onc(-c4ccc(F)cc4)c23)C1 (stereo not given) | . | . | . | -9.6%[46 µM] | . | .
Cc1ccccc1OCc1nc2ccccc2c(=O)n1/N=C/c1cccc([N+](=O)[O-])c1 | -9.3% | 18.4% | . | -3.2% | 2.4% | -9.2
Cc1ccc(-c2nc(-c3ccccn3)no2)cc1 | -19.3% | 2.8% | -1.2 | -2.6% | 3.16µM* | 9.1
COC(=O)c1nnn(CC(=O)NC(=O)Nc2ccccc2F)c1C(=O)OC | . | 12.0% | . | 11.0%[46 µM] | 1.1% | .
CCNc1ncc2nc(-c3cc(F)cc(F)c3)c(=O)n(C)c2n1 | . | ? | . | 9.3% | . | .
CC(=O)N1CCC2(CC1)CCN(c1ncccn1)CC2 | -23.7% | -9.4% | . | . | 0.2% | .
CC(C)Cn1c(-c2csc3c2CCCC3)n[nH]c1=S | 28.2µM* | 35.5µM* | 7.2 | 7.2% | -4.4% | 8.3
COc1ccccc1N(CC(=O)Nc1cccnc1)S(=O)(=O)c1ccccc1 | 14.1µM* | ? | 3.1 | 7.0% | -5.5% | 27.6
O=C(Nc1ccccc1)N1CCC2(CC1)CCN(C(=O)c1cnccn1)CC2 | -5.7% | -6.8% | . | . | -1.9% | .
COc1ccc(NC(=O)c2cccc(S(=O)(=O)N3CCc4ccccc43)c2)cn1 | . | 3.16µM* | . | -24.5%[46 µM] | 3.4% | .
N#CC1=C(N)OC2=C(C(=O)CCC2)[C@]12C(=O)N(CC(N)=O)c1ccccc12 | . | 8.9% | -0.4 | 0.2% | . | ?
CCN(CC)CCCNC(=O)c1cc2c(Cl)nc3ccccc3c2s1 | . | ? | . | ? | -0.6% | .
CC(C)NC(C(=O)Nc1cc(Cl)cc(Cl)c1)c1ccccc1 (stereo not given) | -17.2% | 11.2µM* | 1.8 | -5.2% | -3.8% | 5.1
CCCCN(C)C(=O)C1CCC(Cn2c(=O)[nH]c3ccsc3c2=O)CC1 (stereo not given) | . | . | . | -15.2%[46 µM] | . | .
CC(=O)Nc1nonc1-c1nnc(SCC(=O)Nc2ccc(C)cc2C)n1C | . | . | . | 6.1%[46 µM] | . | .
Cc1cc(C(=O)CCl)c(C)n1-c1ccon1 | . | 0.631µM* | . | . | -2.2% | .
CCOC(=O)CCCNC(=O)N1CCc2nc(COc3ccccc3)c3c(c2C1)CO[C@@H](C)C3 | -2.1% | 1.8%[13.5 µM] | . | 8.4%[9.22 µM] | -0.2%[7.66 µM] | .
SMILES | HPGD block | ALDH1A1 block | IMPase inh | LMNA splice mod | KinaseGlo FLuc | PNC assembly inh
CN(C)/C=N/c1sc2c(c1C#N)CCCCC2 | -23.9% | 3.98µM* | . | ? | -0.3% | -10.7
CCOc1cc(/C=N/NC(=O)COc2cccc(C)c2)ccc1OC(=O)c1cccs1 | -16.6% | -1.8% | 1.9 | -17.4% | -2.4% | 46.0
COc1ccccc1CN1CC2(CCN(C(=O)c3ccncc3)CC2)C1 | -9.9% | -5.0% | . | . | -0.5% | .
COc1cc(CCNC(C)=O)c(C(=O)/C=C/c2cccc(OC)c2OC)cc1OC | -7.9% | -2.0% | . | . | 1.3% | .
CCCOc1ccc2oc(=O)c3c(c2c1)CCCN3C(=O)CN1CCN(c2ncccn2)CC1 | . | 2.82µM* | 8.5 | -0.9% | . | ?
Cc1ccc2[nH]c(=O)c(CN(Cc3ccccc3)C(=S)NCCCN(C)C)cc2c1 | . | -5.2% | . | ? | 12.6µM* | .
CC(Nc1nc(-c2ccc3c(c2)NC(=O)CO3)cs1)c1ccccc1 (stereo not given) | . | 6.31µM* | . | ? | 1.1% | .
Fc1ccc(/C=N/n2c(-c3cccs3)n[nH]c2=S)cc1 | 3.98µM* | 14.1µM* | 1.2 | 8.0% | 20.1% | 12.5
Cc1noc(C)c1C(=O)N1CCC2(CC1)CN(c1ccccc1)C2 | -1.7% | 3.6% | . | . | -5.7% | .
N#CC1=C(N)OC2=C(C(=O)CCC2)C1c1ccc(OC(=O)N2CCOCC2)cc1 (stereo not given) | -10.7% | -12.7% | -2.5 | 18.9% | -0.9% | 0.8
CC1CCCCC1NC(=O)CSc1nnc(-c2ccccc2)n1N (stereo not given) | . | ? | 5.9 | -0.3% | . | -121.8*
COc1ccc(N(CC(=O)Nc2ccc3c(c2)OCCO3)S(=O)(=O)c2cccnc2)cc1 | -18.1% | 14.1µM* | -1.9 | -7.6% | 0.5% | ?
O=C(CCCSc1nc2ccccc2s1)Nc1nccs1 | 25.1µM* | 15.8µM* | 9.5 | -0.9% | -6.7% | 15.0
O=C(CSc1nnc(-c2ccccc2)c(-c2ccccc2)n1)Nc1ccccc1Cl | . | . | . | -6.4%[46 µM] | . | .
CCCCNC(=S)NCc1ccc2[nH]c3c(c2c1)CCCC3 | . | 6.7% | . | 27.5%[9.22 µM] | 1.8% | .
CCOC(=O)c1cc(NC(=O)CSCCO)ccc1Cl | -3.9% | 22.4µM* | 8.6 | 1.4% | 1.9% | 35.1
COCCNC(=O)CN1C(=O)c2cccnc2Oc2ccc(Cl)cc21 | . | . | . | 23.5%[46 µM] | . | .
CC(C)c1nn2c(=O)cc(COC(=O)C3CCCCC3)nc2s1 | . | . | . | -7.1%[46 µM] | . | .
Cc1cc(C)n(-c2ccc(C(=O)OCC(=O)Nc3ccc(S(=O)(=O)N4CCOCC4)cc3)cc2)n1 | -11.4% | 11.0% | 6.8 | -1.9% | 8.0% | -86.8*
COC(=O)c1c(NC(=O)C2CCCO2)sc2c1CCC2 (stereo not given) | -24.3% | 14.1µM* | 0.3 | 15.8% | -2.3% | ?
COc1ccc(OC)c(-n2nnnc2SCC(=O)N2CCN(C(=O)c3ccco3)CC2)c1 | . | ? | . | 1.0%[46 µM] | -0.5% | .
COc1c(C)cccc1C(=O)Nc1ccc(-c2nc3ccccc3s2)c(Cl)c1 | . | . | -14.7 | . | . | .
CC(=O)Nc1cccc(NC(=O)CSc2nnnn2Cc2ccccc2)c1 | -7.6% | 12.6µM* | -19.2 | ? | -4.9% | 18.2
Cc1cccc2cc(CN(CC3CCCO3)C(c3nnnn3Cc3ccco3)C(C)C)c(=O)[nH]c12 (stereo not given) | -0.5% | 6.31µM* | 8.7 | ? | 0.9% | 8.4
CCOC(=O)c1[nH]cc(-c2ccccc2)c1N1CCOCC1 | 3.98µM* | 2.82µM* | 1.4 | -18.9% | -0.7% | -13.7
